Laboratory results: PubChem BioAssay AID1117319 (Southern Research Institute, 2015)
Where “and” joins values, the source holds several entries; their conditions need not be identical. Equal values may be shown once. Among all 260,000 compounds or so, about 1,500 (0.58%) were called active. Another 5% or so got no clear call; they are omitted.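 Rule for the calls: active = inhibition above a set limit at one or more doses, reproduced on every date tested; inconclusive = results disagree between test dates, or hit never tested in dose response; inactive = the rest.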 These entries were drawn from the full list. Entries with a potency or affinity are not part of this list.

Target: Virion infectivity factor (Human immunodeficiency virus type 1 group M subtype B (isolate BH10)) + Virion infectivity factor (Human immunodeficiency virus type 1 group M subtype B (isolate BRU/LAI)) + Virion infectivity factor (Human immunodeficiency virus type 1 group M subtype B (isolate PCV12)) + Virion infectivity factor (Human immunodeficiency virus type 1 group M subtype B (isolate HXB2)) + DNA dC->dU-editing enzyme APOBEC-3G (Homo sapiens) (UniProt P69720+P69721+P69722+P69723+Q9HC16)
Experiment: inhibitors of Vif binding to APOBEC3G peptide, primary screen, biochemical, TR-FRET, GST-Vif 1-94, biotin-A3G peptide, dose response retest (AID 1117319);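 note: Vif residues 1-94 fused to GST binding biotinylated APOBEC3G peptide 110-148; 0% = full assay without inhibitor and 100% = GST in place of GST-Vif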
Conditions: stronger effect = higher value

inhibition, inactive:
Cc1ccc(-c2nc(N)n(S(=O)(=O)c3ccc(C)cc3)n2)cc1 0.67%, CC(C)C1Nc2ccc(S(N)(=O)=O)cc2C2C=CCC21 (stereo not drawn) 30.5%, O=C(C1CC=CCC1)N1CCN(S(=O)(=O)c2ccc(F)cc2)CC1 (stereo not drawn) -4.47%, CC(OC(=O)c1n[nH]c2ccccc12)C(=O)NC1CCCCC1C (stereo not drawn) 1.37%, CCOC(=O)N1CCN(c2ccc(Cl)cc2)CC1 -2.77%, CCOC(=O)N1CCN(c2ccc([N+](=O)[O-])cc2)CC1 0.75%, CCc1ccccc1NC(=S)N(CCCN(C)C)Cc1cc2cc3c(cc2[nH]c1=O)OCO3 -0.74%, Clc1ccc(Oc2nc(N3CCOCC3)nc(N3CCOCC3)n2)c(C2CCCCC2)c1 -3.78%, O=C(O)c1cccc2c1-c1c(cccc1[N+](=O)[O-])C2 -2.94%, O=C(O)c1ccc(N2C(=O)CSC2c2cccc([N+](=O)[O-])c2)cc1 (stereo not drawn) -1.67%, O=C(O)C1CCC(NSc2ccccc2[N+](=O)[O-])CC1 (stereo not drawn) -7.35%, CCN(C(=O)c1ccc(Cl)c([N+](=O)[O-])c1)c1ccccc1 3.48%, CCN(CC(=O)Nc1ccc(NC(C)=O)cc1)C(=O)c1ccc(N2CCC(C)CC2)c([N+](=O)[O-])c1 3.59%, O=C(NC1CC1)c1ccc2c(c1)C1C3CCC(C3)C1C(c1ccccc1)N2 (stereo not drawn) 3.47%, CC(C)Cc1cc(C(=O)Nc2cc(C(F)(F)F)ccc2Cl)no1 14.1%, C=Cc1ccc(CSc2cc(C)nc3nc(C)nn23)cc1 -4.49%, Cc1ccc(CNc2ccc3c(c2)ncn3C(C)C)cc1 15.2%, CC(C)(C)c1ccc(C(=O)C2CCCN(C(=O)CN3CCCC3=O)C2)cc1 (stereo not drawn) -3.41%, Cc1ccc(NC(=O)CCCN2C(=O)C(c3ccccc3)Oc3cccnc32)c(C)c1 (stereo not drawn) -3%, CCCCOc1ccc(C(=O)N/C(=C\c2ccc(OC)cc2)C(=O)OCc2ccco2)cc1 -1.87%, COc1ccc(C(=O)N/C(=C\c2ccco2)C(=O)OCc2ccco2)cc1 19.9%, COc1ccc2c(c1)NC(C)(C)C=C2C 32.2%, COc1cc(NC(C)CCCNC(C)C)c2ncccc2c1OC (stereo not drawn) 3.4%, COc1cc(NCCCCCCCN)c2ncccc2c1 3.69%, COC(=O)c1cc(NC(=O)COC(=O)CCc2c[nH]c3ccccc23)cc(C(=O)OC)c1 2.64%, O=C1N=C(N2CCOCC2)S/C1=C/c1ccc(-c2ccccc2Cl)o1 7.88%, CC(=O)N1CC(=O)N(Cc2ccccc2)/C(=C/c2ccccc2)C1=O 7.17%, O=C1CC(/C=C/c2ccccc2)=Nc2ccccc2N1 4.19%, O=C1CC(/C=C/c2ccncc2)=Nc2ccccc2N1 3.89%, CC1=C([N+](=O)[O-])C(c2ccc(Cl)cc2)NC(=O)N1C (stereo not drawn) 6.98%, FC(F)(F)c1ccc(N2CCN(Cc3ccc4c(c3)OCO4)CC2)nc1 -10.1%, CCOC(=O)C1=C(N)OC2=C(C(=O)CC(C)(C)C2)C1c1ccoc1 (stereo not drawn) -2.95%, CC(C)NC(=O)COc1ccc(Cl)cc1Cl -3.29%, Cc1ccc(C(=O)/C=C/Nc2cccc(O)c2)cc1 1.59%, C/C(=C\C(=O)c1ccc(Br)cc1)Nc1cccc(Cl)c1 -2.57%, O=C(Cc1ccccc1)NNC1CC(=O)N(c2ccc(Cl)cc2)C1=O (stereo not drawn) 8.41%, Cc1ccnc(SCc2cc(=O)c(OC(=O)c3ccccc3)co2)n1 6.36%, CCN(CC)c1ccc(C(=S)NCc2ccccc2)cc1 7.25%, CCN(CC)c1ccc(NC(=O)Nc2ccccc2)cc1 5.11%, COc1ccccc1NC(=O)C(C)N1C(=O)C2CCCCC2C1=O (stereo not drawn) 9.66%, COc1ccc(CCNC(=S)Nc2cc(C)ccc2C)cc1 2.7%, COc1ccc(N=C2NC(=O)/C(=C/C=C/c3ccccc3)S2)cc1 -3.43%, COC(=O)/C=C1\SC(=Nc2ccc(OC)cc2)NC1=O -0.91%, Cn1cccc1/C=C1\SC(=Nc2ccc(O)cc2)NC1=O -0.29%, O=C1NC(=Nc2ccc3ccccc3c2)S/C1=C/c1ccco1 -0.8%, COc1ccc2c(c1OC)C(=O)OC2CC(=O)c1ccc2c(c1)OCO2 (stereo not drawn) -2.78%, CCOC(=O)CSc1ccc2nnc(-c3ccncc3)n2n1 3.55%, Cc1ccc(NC(=O)C2CCC2)cc1S(=O)(=O)N1CCCCCC1 0.74%, O=S(=O)(NCC(c1cccnc1)N1CCOCC1)c1ccc(Cl)cc1 (stereo not drawn) 1.91%, CC(C)c1ccccc1NC(=O)Cn1c(/C=C/c2ccccc2)nc2ccccc21 2.28%, Cc1cc(N/N=C/c2ccc(N(C)C)cc2)nc(NCc2ccccc2)n1 7.69%, CC(=O)c1ccc(S(=O)(=O)NCc2cccnc2)cc1 0.59%, COc1cc(C(C)=O)ccc1OCC(=O)N1CCCC1c1ccc2c(c1)OCCCO2 (stereo not drawn) -2.26%, CCCCn1c(SCC(=O)NCCOC)nc2ccc(N3CCOCC3)cc2c1=O 32.1% and 5.24%, CCCCn1c(SCC(=O)NCc2ccccc2)nc2ccc(N3CCOCC3)cc2c1=O 18.7%, CCCC(=O)Nc1cc(C)c(NC(=O)Cc2ccccc2)cn1 -1.31%, CCN(CC)c1cc(Cl)c2nonc2c1N 0.28%, Nc1c(N2CCCC2)cc(Cl)c2nonc12 22.8%, CCOC(=O)N1CCN(C(=O)c2c(-c3ccccc3)noc2C)CC1 -4.55%, O=C(NCc1ccco1)c1cc(-c2ccccc2)on1 -2.43%, Cc1onc(-c2c(Cl)cccc2Cl)c1C(=O)NCc1ccco1 2.61%, COc1cccc(-c2cc(C(=O)NCc3ccco3)no2)c1 2.27%, Cc1onc(-c2c(F)cccc2Cl)c1C(=O)NCc1ccco1 0.03%
